From PubChem
DAX1 inh-1 – DAX1 (NR0B1) inhibitors, primary screen, cell-based, HEK293, Gal4-DAX1, luciferase luminescence; HEK293 Gal4-DAX1 luciferase reporter; inhibition, % at 6.75 µM; hit rate 0.99% among 340,000;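 active = inhibition above the mean over all tested compounds plus 3 SD, cut at about 4.2% in these data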;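 also: 0% = DAX1-transfected cells with DMSO and 100% = empty-vector control cells with DMSO; inhibition shows as a rise in luminescence from relieved DAX1 repression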
Target sequence (P51843 207-470 limits assumed): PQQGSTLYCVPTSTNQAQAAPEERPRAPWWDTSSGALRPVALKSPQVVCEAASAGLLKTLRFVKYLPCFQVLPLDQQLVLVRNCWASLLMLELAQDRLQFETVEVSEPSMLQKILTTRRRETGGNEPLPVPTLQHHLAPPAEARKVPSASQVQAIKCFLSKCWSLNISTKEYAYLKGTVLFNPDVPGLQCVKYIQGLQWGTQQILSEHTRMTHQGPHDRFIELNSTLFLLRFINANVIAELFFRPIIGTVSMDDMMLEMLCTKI
hcDAF-12 act – H. contortus DAF-12 nuclear receptor activators, primary screen, cell-based, luminescence, HEK293, lit1-tk-luc reporter; HEK293 hcDAF-12 lit1-tk-luc reporter; 0% DMSO, 100% Δ7-dafachronic acid; activation, % at 6.8 µM; AID 652067, 2013; hit rate 1.4% among 370,000;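 active = activation above the mean of all tested compounds plus 3 SD, cut at about 5.5% in these data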;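 also: 100% = response to 3 µM Δ7-dafachronic acid high control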
hgDAF-12 ag – H. glycines DAF-12 receptor agonists, primary screen, cell-based, luminescence, HEK293, GAL4 fusion, UAS-luciferase. Nuclear hormone receptor DAF-12 (Heterodera glycines), GAL4 fusion. HEK293 GAL4-hgDAF12 UAS-luciferase reporter, agonist luminescence; normalized to butyrate control. activation, % at 6.8 µM. hit rate 1.8% among 370,000. AID 687014, 2013;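 active = activation above a cutoff set at the mean of all screened compounds plus 3 SD, cut at about 10% in these data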;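 also: 0% = DMSO wells and 100% = sodium butyrate wells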
ssDAF12 agonist – S. stercoralis DAF-12 nuclear receptor activators, primary screen, cell-based, luminescence, HEK293, GRIP1 co-expression, lit1-tk-luc; AID 652126, 2013; HEK293 ssDAF-12/GRIP1 lit1-tk-luc reporter; % of 3 µM dafachronic acid response; Nuclear hormone receptor DAF-12 (Strongyloides stercoralis); hit rate 1% among 370,000; activation, % at 6.8 µM;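 active = activation above the mean over all tested compounds plus 3 SD, cut at about 0.9% in these data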;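 also: 0% = DMSO-only wells and 100% = 3 µM delta7-dafachronic acid wells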
DAX1 inh-2 – DAX1 (NR0B1) inhibitors on StAR promoter, primary screen, cell-based, luminescence, SF-1 (NR5A1), full-length DAX-1 | hit rate 1.1% among 370,000 | inhibition, % at 6.8 µM | HEK293T StAR-luciferase reporter, SF-1/DAX-1 repression relief | AID 652010, 2013;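 active = inhibition above the mean over all tested compounds plus 3 SD, cut at about 3.6% in these data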;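 also: 0% = DAX-1 cells with DMSO and 100% = cells lacking DAX-1 with DMSO; higher inhibition means more luminescence from relief of DAX-1 repression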
An asterisk follows results filed as active; x = no result shown. In the library only some 4.1% were active in any assay of this set; here they are far more common.

SMILES	DAX1 inh-1	hcDAF-12 act	hgDAF-12 ag	ssDAF12 agonist	DAX1 inh-2
COC(=O)c1c(-c2ccc(OC)cc2)c2c(c3c4cc(OC)ccc4n(C(=O)c4ccccc4)c13)C(=O)N(C)C2	x	-1	-1	-1	-2
CCCCNC(=O)C[C@H]1C[C@@]2(C(=O)OC)C(=C[C@H](C(C)(C)C)O[C@@H]2C)N(Cc2cccc3ccccc23)C1=O	x	-1	-2	-2	-1
CCN1CCN(c2ccc(S(=O)(=O)N3CCOCC3)cc2NC(=O)c2cccc([N+](=O)[O-])c2)CC1	1	1	3	1.1*	0
COC(=O)[C@@]12CCCCC3=C1N(CCC3)C(=O)[C@H]2CC(=O)NCc1ccc(C)o1	x	1	3	-1	-1
CC(C)C1NC(=S)N(C2CCCCC2)C1=O (stereo not drawn)	0	-1	2	1.2*	0
CCCc1cc(C(=O)Cc2nc3ccccc3s2)c(O)cc1O	1	5.7*	5	0.9*	1
CN(C(=O)CC(NC(=O)c1ccccc1Cl)c1ccccc1)c1ccccc1 (stereo not drawn)	-1	-1	1	0	-1
O=C(CSc1nnc(NC(=O)C2CC2)s1)Nc1ccc(F)cc1	-1	1	0	-1	0
COC(=O)[C@]12C[C@H](CC(=O)NCC34CC5CC(CC(C5)C3)C4)C(=O)N(Cc3ccco3)C1=C[C@H](C(C)(C)C)O[C@@H]2C	x	-4	-1	-2	-1
COC(=O)c1c(-c2ccc(OC)cc2)sc2ccc(OC)cc12	3	4	7	1.6*	1
O=C(Nc1ccc(Cl)cc1F)C1CC1c1ccccc1 (stereo not drawn)	-1	-1	3	-1	0
CCCS/C(N)=N/N=C/c1cc(C)ccc1O	3	4	11*	1	2
O=C(Nc1nc2cc3c(cc2s1)OCO3)c1cccc(N2C(=O)CCC2=O)c1	4	-1	3	-1	1
COc1cccc(-n2c(Cc3cc(=O)[nH]c(=O)[nH]3)nnc2SCC(=O)N2CCCCCC2)c1	3	6.3*	-3	0	0
CCOC(=O)/C(=N\Nc1cc(Cl)ccc1Cl)N1CC(C)OC(C)C1 (stereo not drawn)	0	-1	4	-2	0
O=C(/C=C\c1ccccc1[N+](=O)[O-])Nc1ccccc1	3	4	11*	0	1
Cc1nc(SCc2cccc(C(=O)O)c2)nc2c1CCCC2	-1	-5	-9	-2	-1
CCC(C(=O)Nc1c(C)cccc1C)n1c(-c2ccc(=O)[nH]c2)nc2ccccc21 (stereo not drawn)	x	5	1	1.5*	1
CC/C(C)=N/Nc1nc2c(c(=O)[nH]c(=O)n2C)n1CCc1ccccc1	0	-1	-2	-2	0
CCCN1CCc2c(sc(NC(=S)NC(=O)c3ccccc3)c2C#N)C1	4.8*	3	5	-2	3
CC1=C(C(=O)OCC2CCCO2)C(c2coc3ccccc3c2=O)C2=C(CCCC2=O)N1 (stereo not drawn)	4.2*	5	-2	-1	-1
C(=Cc1cnc2ccccc2n1)c1ccc2c(c1)OCO2	-5	-2	-7	-1	0
O=C(CCc1nnc(CCCCc2ccccc2)o1)NC1CCCC1	0	-3	0	-2	-1
CCCC(=O)N1CCC1(C)C(=O)Nc1ccc(C)cc1 (stereo not drawn)	x	0	1	-1	1
O=c1c2cc3cc(Cl)ccc3nc2ncn1CCc1c[nH]c2ccccc12	x	6	5	1.5*	1
SMILES	DAX1 inh-1	hcDAF-12 act	hgDAF-12 ag	ssDAF12 agonist	DAX1 inh-2
COc1ccc(OC)c(S(=O)(=O)N2CCC(C(=O)N3CCN(c4ccc(F)cc4)CC3)CC2)c1	-1	-3	-3	-2	-3
COc1cc(/C=C/C(=O)O)cc(S(=O)(=O)N2CCc3ccccc32)c1OC	-2	2	1	2.3*	-1
CCOc1ccc(NC(=O)c2ccc(OC)cc2)cc1	-1	0	13*	-1	1
CC1CCCCC12NC(=O)N(CC(=O)NCc1ccccc1)C2=O (stereo not drawn)	0	1	3	-1	0
Cc1cc(NC(=O)COc2ccccc2C(N)=O)no1	4.8*	1	7	0	3
COc1ccccc1OCCSc1nc2ccc([N+](=O)[O-])cc2s1	-1	4	0	0	0
COc1cccc(NC(=O)c2cnc(SC)nc2)c1	0	4	3	1.3*	0
O=C(NCCN1CCOCC1)c1cc(Br)ccc1Cl	1	3	10	1.1*	0
O=C(NCc1ccccn1)c1ccc(-c2ccccc2)cc1	3	2	10	0	2
Cn1c(C(=O)c2ccccc2[N+](=O)[O-])nc2ccccc21	1	5.8*	4	0	-1
COC(=O)c1ccc2nc(-c3ccccc3)c(Cc3ccc(C)cc3)n2c1	x	5	6	0.9*	2
Cc1cc(SCC(=O)c2cc3ccccc3o2)nc2ccccc12	0	5	4	1.1*	1
O=S1(=O)c2ccc(N3CCC[C@H]3CO)cc2O[C@@H]2CCN1C2	x	0	-1	0	-1
C/C(=N\Nc1ccc([N+](=O)[O-])cc1)c1ccc(N)cc1	2	2	5	0	1
Cc1cccc(S(=O)(=O)Nc2nc3ccccc3nc2NCC2CCCO2)c1 (stereo not drawn)	0	-1	3	-2	0
O=C1c2ccccc2NC(c2ccccc2Cl)N1N=C1CCCCCC1 (stereo not drawn)	1	3	10*	0	2
O=C(N/N=C/c1ccc(OC2CSC2)cc1)c1ccccc1	2	2	5	0	4.2*
Nc1cccc(S(=O)(=O)N2CCCN(S(=O)(=O)c3ccc4c(c3)OCCO4)CC2)c1	x	-1	2	-2	x
O=C(C1CCCN(S(=O)(=O)c2ccc(Br)cc2)C1)N1CCOCC1 (stereo not drawn)	-1	-1	-1	-1	-1
N#CCCN(C(=O)COC(=O)c1ccc2ccccc2n1)c1ccccc1	0	1	4	-1	1
CC(NC(=O)COC(=O)C1(C)CC1(Cl)Cl)c1ccccc1 (stereo not drawn)	2	-1	0	-1	3.6*
O=C(NCC1CCCO1)c1nn2c(C(F)(F)F)cc(-c3cccs3)nc2c1Br (stereo not drawn)	2	-2	-3	-1	1
CS(=O)(=O)c1ccc2nc(NC(=O)Oc3ccccc3)sc2c1	2	-2	3	-1	-1
